Results reported in PubChem BioAssay (NCATS).
Inconclusive results are not listed. Where a call stands in place of a potency, no number is given. For part of these data: Measured potencies and affinities stand elsewhere. Activity calls are given as the source filed them.

How the values were obtained:
[1] = Ebola virus entry assay, green fluorescence channel
[2] = Ebola virus entry assay, blue channel fluorescence
[3] = Ebola virus entry assay, green fluorescence channel; remark: listed apart in the source
[4] = Ebola virus entry assay, ratio channel readout
[5] = Ebola virus entry assay, blue channel fluorescence; remark: listed apart in the source
[6] = Ebola virus entry assay, ratio channel
[7] = Ebola virus entry assay, green channel fluorescence
[8] = Ebola virus entry assay, blue channel fluorescence; remark: listed apart in the source
[9] = Ebola virus entry assay, reporter ratio channel; AC50: Channel type: primary unless noted; outcome: Channel type: primary unless noted
[10] = Ebola virus entry assay, blue channel (ratio component)
[11] = Ebola virus entry reporter assay, green channel fluorescence
[12] = Ebola virus entry cell assay, ratio channel
[13] = High-throughput drug toxicity screening in the BPDCN cell line Gen2.2 (AID 1224824); conditions: Gen2.2 BPDCN cells; at 45.8 µM (top of the series);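 further: cells exposed to compounds for 48 h before reading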
How it was run: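 CellTiter-Glo luminescence read after 48 h compound exposure at 37 C defines viability; percent activity set with DMSO as 100% and bortezomib (9.2 uM final) as 0%. 500 exponentially growing cells per well, RPMI plus 10% FBS.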

[14] = High-throughput drug toxicity screening in the BPDCN cell line Cal-1 (AID 1224825); conditions: Cal-1 BPDCN cell viability, qHTS; at 45.8 µM (top of the series)
How it was run: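 Cal-1 cells, 500 per well in phenol-red-free RPMI with 10% FBS, exposed to compounds for 48 hours at 37C, 5% CO2. Viability read by CellTiter-Glo luminescence; percent activity normalized to DMSO (100%) and 9.2 uM bortezomib final (0%).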

[15] = qHTS assay for measurement of the activity of small molecule inhibitors on Zika virus induced Caspase-3 activity in human iPSC derived neural progenitor cells (hNPCs) (AID 1224857; active means well fitted inhibition curve with a large enough effect; further: nearly all actives have a fitted effect of over 65% in size); conditions: hNPCs ZIKV-induced caspase-3/7, Caspase-Glo luminescence, 6 h; series mostly up to 45.7 µM
How it was run: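 Quantitative HTS format: human iPSC neural progenitors, 1 h compound pretreatment, ZIKV 2 FFU/cell for 6 h at 37 C. Percent inhibition derived from luminescent caspase-3/7 signal between uninfected and infected controls.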

[16] = qHTS assay for measurement of the activity of small molecule inhibitors on Zika virus induced Caspase-3 activity in human astrocytoma cells (AID 1224859; active means well fitted inhibition curve with a large enough effect); conditions: SNB-19 ZIKV-induced caspase-3/7, luminescence, 6 h; series mostly up to 45.7 µM
How it was run: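 Readout is luminescence from Caspase-Glo 3/7 added after a 6 h ZIKV infection (2 FFU/cell) of compound-pretreated (1 h) SNB-19 cells; data expressed as % inhibition versus uninfected and infected wells.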

[17] = qHTS Screen of the MIPE 4.0 Collection Against Ewings Sarcoma (RDES) (AID 1259252; active means well fitted inhibition curve with a large enough effect; further: nearly all actives have a fitted effect of over 35% in size); conditions: RD-ES Ewing sarcoma viability, CellTiter-Glo, 48 h; series mostly up to 45.8 µM
How it was run: (§1)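 Viability screen: 48 h incubation at 37C, 95% humidity, 5% CO2 with serially titrated compound, followed by CellTiter-Glo readout.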

[18] = qHTS Screen of the MIPE 4.0 Collection Against Ewings Sarcoma (TC32) (AID 1259256; active means well fitted inhibition curve with a large enough effect; further: nearly all actives have a fitted effect of over 45% in size); conditions: TC32 Ewing sarcoma viability, CellTiter-Glo, 48 h; series mostly up to 45.8 µM
How it was run: as §1

[19] = Immunotoxin (HA22) sensitization/mitigation study. Vehicle arm (PBS) (AID 1159510); conditions: cancer cells viability with PBS vehicle (HA22 study); series mostly up to 46.1 µM; further: potency means the concentration at half of the fitted maximal effect
[20] = Immunotoxin (SS1P) sensitization/mitigation study. Vehicle arm (DMEM) (AID 1159513); conditions: cell viability with vehicle (DMEM); series mostly up to 46.1 µM; further: potency means the concentration at half of the fitted maximal effect

Row | SMILES | efficacy [1] | outcome [2] | outcome [3] | outcome [4] | outcome [5] | outcome [6] | outcome [7] | outcome [8] | outcome [9] | outcome [10] | outcome [11] | outcome [12] | cell viability, % of control (lower = more cytotoxic) [13] [%] | viability (% of control) [14] [%] | Potency [15] | outcome [16] | Potency [17] | Potency [18] | Potency [19] | Potency [20]
1 | O=C(c1ccccc1)c1ccc2n1CCC2C(=O)O (stereo not drawn) | 22% (inactive) | inactive | inactive | inactive | inactive | inactive | inactive | inactive | inactive | inactive | inactive | inactive |  |  |  |  |  |  |  | 
2 | O[C@@H]1CO[C@H]2[C@@H]1OC[C@@H]2O | 15.8% (inactive) | inactive | inactive | inactive | inactive | inactive | inactive | inactive | inactive | inactive | inactive | inactive |  |  |  |  |  |  |  | 
3 | O=C1CC[C@@]2(O)[C@H]3Cc4ccc(O)c5c4[C@@]2(CCN3CC2CC2)[C@H]1O5 | -27.7% (inactive) | inactive | inactive | inactive | inactive | inactive | inactive | inactive | inactive | inactive | inactive | inactive | 200 | 62 | inactive | inactive | inactive | inactive |  | 
4 | CNS(=O)(=O)CCc1ccc2[nH]cc(C3CCN(C)CC3)c2c1 | -15% (inactive) | inactive | inactive | inactive | inactive | inactive | inactive | inactive | inactive | inactive |  | inactive |  |  |  |  |  |  |  | 
5 | CCCN(CCC)S(=O)(=O)c1ccc(C(=O)O)cc1 | -17.8% (inactive) | inactive | inactive | inactive | inactive | inactive | inactive | inactive | inactive | inactive |  | inactive |  |  |  |  |  |  |  | 
6 | CN(C)c1nc(N(C)C)nc(N(C)C)n1 | 14.8% (inactive) | inactive | inactive | inactive | inactive | inactive | inactive | inactive | inactive | inactive |  | inactive |  |  |  |  |  |  |  | 
7 | Nc1nc(F)nc2c1ncn2[C@@H]1O[C@H](CO)[C@@H](O)[C@@H]1O | 16.7% (inactive) | inactive | inactive | inactive | inactive | inactive | inactive | inactive | inactive | inactive |  | inactive |  |  |  |  |  |  |  | 
8 | COC(c1ccccc1)(c1ccccc1)[C@H](Oc1nc(C)cc(C)n1)C(=O)O | -17.9% (inactive) | inactive | inactive | inactive | inactive | inactive | inactive | inactive | inactive | inactive |  | inactive |  |  |  |  |  |  |  | 
9 | COc1nc(N)nc2c1ncn2[C@@H]1O[C@H](CO)[C@@H](O)[C@@H]1O | -33.2% (inactive) | inactive | inactive | inactive | inactive | inactive | inactive | inactive | inactive | inactive |  | inactive |  |  |  |  |  |  |  | 
10 | Cc1oncc1C(=O)Nc1ccc(C(F)(F)F)cc1 | -17.5% (inactive) | inactive | inactive | inactive | inactive | inactive | inactive | inactive | inactive | inactive | inactive | inactive |  |  |  |  |  |  | 20.9 µM (active) | 
11 | CCOc1ccc2ccccc2c1C(=O)N[C@@H]1C(=O)N2[C@@H]1SC(C)(C)[C@@H]2C(=O)O | 20.5% (inactive) | inactive | inactive | inactive | inactive | inactive | inactive | inactive | inactive | inactive |  | inactive |  |  |  |  |  |  |  | 
12 | C[C@H]1O[C@H](O[C@H]2[C@H](O)[C@@H](O)[C@@H](O[C@H]3[C@H](O)[C@@H](O)[C@H](O)O[C@@H]3CO)O[C@@H]2CO)[C@H](O)[C@@H](O)[C@@H]1N[C@H]1C=C(CO)[C@@H](O)[C@H](O)[C@H]1O | 9.72% (inactive) | inactive | inactive | inactive | inactive | inactive | inactive | inactive | inactive | inactive |  | inactive |  |  |  |  |  |  |  | 
13 | C=C(c1ccc(C(=O)O)cc1)c1cc2c(cc1C)C(C)(C)CCC2(C)C | 22.5% (inactive) | inactive | inactive | inactive | inactive | inactive | inactive | inactive | inactive | inactive |  | inactive |  |  |  |  |  |  |  | 
14 | CC(C)NCC(O)c1ccc(O)c(O)c1 (stereo not drawn) | -9.56% (inactive) | inactive | inactive | inactive | inactive | inactive | inactive | inactive | inactive | inactive |  | inactive |  |  |  |  |  |  |  | 
15 | NS(=O)(=O)Cc1noc2ccccc12 | -13.2% (inactive) | inactive | inactive | inactive | inactive | inactive | inactive | inactive | inactive | inactive |  | inactive |  |  |  |  |  |  |  | 
16 | NC(=O)NO | 10% (inactive) | inactive | inactive | inactive | inactive | inactive | inactive | inactive | inactive | inactive |  | inactive |  |  |  |  |  |  |  | 
17 | Oc1cn2c(n1)Nc1ccc(Cl)c(Cl)c1C2 | -19.4% (inactive) | inactive | inactive | inactive | inactive | inactive | inactive | inactive | inactive | inactive | inactive | inactive |  |  |  |  |  |  |  | 0.0066 µM (active)
18 | CCC1C(=O)OCC1Cc1cncn1C (stereo not drawn) | -25.5% (inactive) | inactive | inactive | inactive | inactive | inactive | inactive | inactive | inactive | inactive | inactive | inactive |  |  | inactive |  |  |  |  | 
